SMILES strings stand for the structures. About 83,000 compounds went through this panel and 20% of them were active in at least one assay; those are over-represented in the sample as a whole.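 Cells were grown in 96-well plates and exposed to the test compound at a single concentration for 48 hours; results are reported as percent growth, with values below 10 considered active.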 A number with no mark means an inactive call. The source made the active and inactive calls.

Assay in all cases: NCI-60 one-dose screen, 48 h (100 = growth as untreated, 0 = no growth, -100 = all killed)
Holding throughout (details): 10 µM unless noted

Assay [1] relates to NCI-H23 lung.
Assay [2] deals with NCI-H226 lung.
In assay [3] the test system is NCI-H322M lung.
Assay [4] deals with HOP-62 NSCLC.
Assay [5] relates to NCI-H460 lung.
In assay [6] the test system is HOP-92 NSCLC.
The subject of assay [7] is NCI-H522 lung.
For assay [8], the system named is A549/ATCC NSCLC.
Assay [9] deals with 786-0 renal.
Assay [10] relates to COLO 205 colon.

Consider `COc1cccc(-c2nc3occn3c2-c2ccnc(NCCCNS(=O)(=O)c3ccc(C(F)(F)F)cc3)n2)c1`, for which the growth in assay [1] is 99.3%; in [2], 80.5%; in [3] it was 99.4%; in assay [4] it was 103%; in assay [5], 89.8%; in [6] it was 104%. Moreover, the growth in [7] is 86.9%; in assay [8], 89.7%; in assay [9] it was 86.8%; in assay [10] it was 70%.
`CCOC(=O)C1=C(CCl)NC(=O)NC1c1ccc2c(c1)OCO2` (stereo not given): the growth in assay [1] is 48.3%; in assay [2] it was 88.5%; in [3], 88.1%; in assay [4] it was 53.8%; in assay [5] it was 76.9%; in assay [6], 60.1%. The growth is -42.3% (active) in [7], 66.1% in [8], 43.2% in assay [9] and 75.6% in assay [10].
For the compound `Cc1ccc(CNc2c3ccccc3nc3cc(NC(=O)CCN4CCCC4)ccc23)cc1`, the growth in [1] was -48.1% (active); in assay [2] it was 35%; in assay [3] it was 1.8% (active); in [4], 19.9%; in assay [5], -64.7% (active); in assay [6] it was -0.443% (active). Moreover, the growth in assay [7] was -41.2% (active); in assay [8], -36.9% (active); in [9] it was 22.3%; in [10], -40.3% (active).
`C[C@H]1[C@H](C)CC[C@]2(C(=O)Nc3ccc4ncccc4c3)CC[C@]3(C)C(=CC[C@@H]4[C@@]5(C)CCCNC(C)(C)[C@@H]5CC[C@]43C)[C@H]12`: the growth in assay [1] was 51%; in [2], 110%; in assay [3], 63.1%; in assay [4], 95.2%; in [5] it was -79.8% (active); in assay [6], 60.2%. Besides, the growth in assay [7] is 9.94% (active); in [8], -92.1% (active); in [9] it was -96.2% (active); in assay [10], -82.7% (active).
Regarding `Cc1ccc(C(=O)/C(=C/c2ccc([N+](=O)[O-])cc2)SCc2ccc(Cl)cc2)cc1`, the growth in assay [1] is 61.8%; in [2] it was 76.3%; in assay [3] it was 75.5%; in assay [4], 100%; in assay [5], 74.6%; in [6] it was 92%. Also, the growth in assay [7] was 63.1%; in [8] it was 67.9%; in assay [9], 52.1%; in assay [10], 82.7%.
Take `O=C(CCN1CCCC1)Nc1ccc2c(Nc3ccc(Br)cc3)c3ccccc3nc2c1`: the growth is 18.8% in assay [1]; 62% in [2]; -11.4% (active) in assay [3]; -19.5% (active) in [4]; -69.2% (active) in assay [5]; 31.3% in [6]. The growth in [7] is -25% (active); in assay [8], -42.4% (active); in assay [9], 42.8%; in assay [10] it was -42.9% (active).
Take `OC(c1ccc(F)c(C(F)(F)F)c1)c1cnccc1NC1CCCCC1` (stereo not given): the growth is 51.7% in assay [1]; 78.1% in assay [2]; 89.5% in assay [3]; 85.8% in assay [4]; 69.5% in [5]; 40.2% in [6]. Also, the growth in assay [7] is 67.1%; in assay [8] it was 69.9%; in [9], 63.6%; in assay [10], -60.8% (active).
With `CC(=O)OC[C@]12CC[C@@H](C(=O)CBr)[C@@H]1[C@H]1CC[C@@H]3[C@@]4(C)CC[C@H](OC(C)=O)C(C)(C)[C@@H]4CC[C@@]3(C)[C@]1(C)CC2`, the growth in assay [1] is 95.4%; in assay [2], 100%; in [3] it was 103%; in assay [4] it was 103%; in [5], 105%; in assay [6], 96%. Further, the growth was -63.9% (active) in [7], 106% in assay [8], 95.1% in assay [9] and 101% in [10].
Take `CCN1C(=O)/C(=C/C(=O)OC)S/C1=N\NC(=O)c1cc2ccc1/C=C\c1ccc(cc1)/C=C\2`: the growth was 99.6% in [1]; 92.7% in assay [2]; 92.3% in assay [3]; 101% in [4]; 104% in assay [5]; 81.6% in [6]. For the same compound, the growth in assay [7] was 59.7%; in assay [8], 96.6%; in assay [9], 90.6%; in [10], 108%.
For the compound `NS(=O)(=O)c1ccc(CCN2C(=O)C3C(C2=O)C2(Cl)C(Cl)=C(Cl)C3(Cl)C2(Cl)Cl)cc1` (stereo not given), the growth is 92.9% in assay [1]; 101% in assay [2]; 104% in assay [3]; 104% in assay [4]; 104% in assay [5]; 47.6% in assay [6]. For the same compound, the growth in assay [7] is 91%; in [8], 101%; in assay [9], 95.3%; in [10], 108%.
Turning to `Nc1n[nH]c2cccc(C#Cc3cccc(C(=O)Nc4cc(CN5CCOCC5)cc(C(F)(F)F)c4)c3)c12`, the growth in assay [1] was 38.4%; in assay [2], 26.7%; in [3], 62.1%; in assay [4] it was 38.7%; in assay [5] it was 26.6%; in [6] it was -7.48% (active). Moreover, the growth in [7] was 39.3%; in assay [8], 42.4%; in assay [9], 63.8%; in assay [10], 14.6%.
As for `C=C1C(=O)O[C@H]2[C@H]1CC/C(CNC(=O)CCc1ccc(OC)cc1)=C\CC[C@@]1(C)O[C@@H]21`, the growth was 85.3% in [1]; 89.9% in [2]; 91.4% in assay [3]; 83.6% in assay [4]; 90.4% in assay [5]; 19.8% in assay [6]. For the same compound, the growth was 20.2% in assay [7], 81.7% in [8], 34% in assay [9] and 15.1% in assay [10].

The values are drawn from PubChem BioAssay (NCI).
